This excerpt belongs to a sample that is enriched for hits.
HT1080NT lethal: qHTS for induction of synthetic lethality in tumor cells producing 2HG: qHTS for the HT-1080-NT fibrosarcoma cell line; HT-1080-NT fibrosarcoma viability, CellTiter-Glo ATP luminescence, 48 h; Potency, µM (titrated, usually from 46.1 µM), for inactives: top-dose activity, negative = less viability, usual class: cytotoxic; 1.6% of 360,000 active; AID 686970, 2013;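 further: NT is the 2HG producing partner of a matched IDH1 knockdown line; potency means the concentration at half of the fitted maximal effect; 0% = DMSO-treated cells and -100% = media-only wells without cells; nearly all actives have a fitted effect of over 55% in size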
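Read-out is CellTiter-Glo luminescence after 10 minutes at room temperature, following 48 hours' compound treatment of HT-1080-NT cells (750 cells/well, RPMI, 5% FBS, 37 degrees C).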
ALOX12 inh: Primary qHTS assay for inhibitors of human arachidonate 12S-lipoxygenase (ALOX12): Round 2; Polyunsaturated fatty acid lipoxygenase ALOX12 (Homo sapiens), P18054; Potency, µM (titrated, usually from 108 µM), without a hit: at the top dose activity change, negative = inhibition, most hits filed as inhibitors; purified 12hLO, xylenol orange hydroperoxide absorbance; 1.1% of 580,000 active; AID 1671190, 2021; further: potency means the concentration at half of the fitted maximal effect
Target sequence (P18054 whole entry, looked up): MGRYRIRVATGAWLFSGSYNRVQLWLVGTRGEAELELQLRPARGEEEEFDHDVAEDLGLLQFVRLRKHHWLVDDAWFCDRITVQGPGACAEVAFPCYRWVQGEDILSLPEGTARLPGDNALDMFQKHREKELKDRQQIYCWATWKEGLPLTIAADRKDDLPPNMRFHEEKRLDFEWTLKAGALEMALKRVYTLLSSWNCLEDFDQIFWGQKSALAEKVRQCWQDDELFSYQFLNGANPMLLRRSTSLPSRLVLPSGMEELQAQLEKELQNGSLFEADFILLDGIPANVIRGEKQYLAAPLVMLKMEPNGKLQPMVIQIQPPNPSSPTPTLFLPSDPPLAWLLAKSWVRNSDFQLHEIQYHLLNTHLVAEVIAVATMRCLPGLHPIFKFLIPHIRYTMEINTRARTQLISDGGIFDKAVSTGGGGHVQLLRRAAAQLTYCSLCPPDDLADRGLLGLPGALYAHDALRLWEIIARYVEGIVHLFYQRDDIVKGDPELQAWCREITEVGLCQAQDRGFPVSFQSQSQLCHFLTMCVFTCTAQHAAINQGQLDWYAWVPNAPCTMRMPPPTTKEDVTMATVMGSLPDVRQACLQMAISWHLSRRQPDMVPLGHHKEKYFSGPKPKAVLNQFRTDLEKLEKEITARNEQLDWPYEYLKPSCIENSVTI
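Hydroperoxide product was detected by ferrous iron/xylenol orange as the 573 to 405 nm absorbance ratio. Arachidonic acid at 40 uM (final) was turned over for 30 min at room temperature by 150 nM human 12hLO, pH 7.0 Hepes buffer, after 15 min compound preincubation.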
IL1B secr inh: qHTS for Inhibitors of Inflammasome Signaling: IL-1-beta AlphaLISA Primary Screen; activity change, % at 57.5 µM; AID 743279, 2014; 4.7% of 360,000 active; THP-1 LPS/ATP IL-1B secretion, AlphaLISA, 16 h; stronger effect = lower value; in the data active means activity change below about -50%; inconclusive means mostly about -30% to -49%
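Secreted IL-1B measured by AlphaLISA bead assay after 16 h compound exposure of THP-1 cells; compounds (final up to 57.5 uM) added 1 h before LPS (250 ng/mL) and ATP (1.25 mM) stimulation; lower signal means less secretion.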
DT40 TDP1 CPT: qHTS for Inhibitors of human tyrosyl-DNA phosphodiesterase 1 (TDP1): qHTS in cells in presence of CPT; AID 686979, 2013; 12% of 420,000 active; Potency, µM (titrated, usually from 46.2 µM), for the others: at the top dose activity change, negative = growth inhibition, most hits filed as inhibitors; chicken DT40 Tdp1-/-;hTDP1 cells + 20 nM CPT, ATP luminescence, 48 h; further: potency means the concentration at half of the fitted maximal effect; nearly all actives have a fitted effect of over 55% in size
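Chicken DT40 Tdp1-/- cells complemented with human TDP1, 400 cells/well, exposed to compounds plus 20 nM camptothecin for at least 48 h at 37 C; viability read as ATP content by CellTiter-Glo luminescence.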
DT40 TDP1 no CPT: qHTS for Inhibitors of human tyrosyl-DNA phosphodiesterase 1 (TDP1): qHTS in cells in absence of CPT. DT40 Tdp1-/- hTDP1 cells, no CPT, ATP luminescence, 48 h. AID 686978, 2013. 15% of 420,000 active. Potency, µM (doses to about 46.2 µM), for the others: at the top dose activity change, negative = growth inhibition, actives largely listed as inhibitors; further: potency means the concentration at half of the fitted maximal effect; nearly all actives have a fitted effect of over 55% in size
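Growth kinetics read by CellTiter-Glo luminescence after ≥48 hr at 37 °C. Cells: DT40 Tdp1-/- stably carrying human TDP1, 400 per well, compound exposure in the absence of CPT (DMSO vehicle).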
HT1080 IDH1KD tx: qHTS for induction of synthetic lethality in tumor cells producing 2HG: qHTS for the HT-1080-IDH1KD cell line | HT-1080 IDH1 knockdown viability, ATP luminescence, 48 h | Potency, µM (highest dose often 46.1 µM), inactives show top-dose activity, negative = toxicity, actives largely listed as cytotoxic | 2% of 360,000 active;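 further: potency means the concentration at half of the fitted maximal effect; 0% = DMSO wells and -100% = cell-free medium wells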
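After a 2 h attachment period, IDH1KD HT-1080 cells took pin-transferred compound for 48 h at 37 °C; ATP-based luminescence after 10 min room-temperature reagent incubation reported viability.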
Active calls of the source: *; ? = inconclusive; . = no result given; [ ] = another dose, or the depositor's remark. Unless noted, the call rests on the fitted dose curve; in most records, active means well fitted curve in the direction sought with a large enough effect; inconclusive means small, poorly fitted or top-dose-only effect, or another doubt; inactive means no such curve, though single readings can be large; an effect the other way counts as inactive or inconclusive. Unless noted, on the % scale 0 is the no-effect control and ±100 the full control effect.

SMILES | HT1080NT lethal | ALOX12 inh | IL1B secr inh | DT40 TDP1 CPT | DT40 TDP1 no CPT | HT1080 IDH1KD tx
Cc1cc2cc(CNC(=O)c3ccc(Br)o3)ccc2n1C | 12% | ? | 22 | 26µM* | -27% | -4%
O=C(CNC(=O)c1ccccc1)N/N=C/c1cc(Br)ccc1O | ? | -15% | 60 | 7.3µM* | 7.3µM* | 16µM*
CN(C)CCNC(=O)c1nc(-c2cccc3[nH]ccc23)no1 | . | 8% | . | . | . | .
CCOC(=O)N1CCN(C(=O)C[C@@H]2C[C@@]3(C(=O)OCC)CCCC=C3N(Cc3ccc4c(c3)OCO4)C2=O)CC1 | 5% | -10% | 3 | ? | ? | 2%
COc1cccc(N2CCN(c3ccc4nnc(CCC(=O)Nc5cccc(C(C)=O)c5)n4n3)CC2)c1 | 14% | -7% | 24 | 16µM* | ? | 6%
COc1ccccc1-c1ccc(/C=C2/C=C(C)OC2=O)o1 | 4% | ? | -6 | 13µM* | 10µM* | 9%
O=C(CSc1ccc2c(c1)OCCO2)N1CCN(c2ccccc2O)CC1 | -3% | -8% | 0 | 23µM* | 23µM* | 0%
CCC1(C)N=C(N)Nc2nc3cc(C)c(C)cc3n21 (stereo not drawn) | -11% | 0% | -5 | 9.2µM* | 9.2µM* | -11%
CCOC(=O)c1c(NC(=O)CSc2cn(CCNC(=O)c3ccc(OCC)cc3)c3ccccc23)sc2c1CCC2 | . | 0% | . | -18% | -23% | .
Cc1ccc(S(=O)(=O)N2CCN(S(=O)(=O)c3ccc(C)cc3)C2c2ccccc2)cc1 | 4% | 6% | 23 | 18µM* | ? | 0%
Fc1cccc(Cl)c1C1NC(=S)NC2=C1CCc1ccccc12 (stereo not drawn) | . | 40µM* | . | . | . | .
CCOc1ccc(C(=O)Nc2cc(-c3nc4ccccc4[nH]3)ccc2Cl)cc1[N+](=O)[O-] | ? | -15% | -20 | ? | 23µM* | 18µM*
Cc1ccc(NC(=O)c2cn(CCC#N)nc2-c2cccs2)cc1 | . | -2% | . | . | . | .
CCOC(=O)c1ccc(/C=C2\c3ccccc3C(=O)N2c2ccccc2)cc1F | -7% | 0% | 73 | 18µM* | ? | 0%
O=C(C[C@H]1C/C=C\CC[C@H](Cc2ccc(F)cc2)C(=O)OC[C@H]2CCCN2C1=O)N[C@@H](CO)Cc1ccccc1 | -6% | -2% | 2 | ? | 15µM* | -4%
O=C(NCCCCc1ccccc1)c1ccc(Br)cc1 | 7% | 0% | -9 | ? | ? | 0%
Cc1ccc(NC(=O)Cn2c(-c3ccccc3)nc(C)c(CCO)c2=O)cc1Cl | . | 19% | . | . | . | .
NC(=O)Cn1cnc2c(oc3nc(C4CCCCC4)c4c(c32)CCC4)c1=O | . | -7% | . | . | . | .
C[n+]1ccc(C(c2c[nH]c3ccccc23)c2cc[n+](C)c3ccccc23)c2ccccc21 | . | . | . | 0.56µM* | 0.56µM* | .
C/C(=N\NC(=O)COc1ccc(C#N)cc1)c1ccccc1OC(F)F | -23% | -4% | -1 | -21% | ? | -12%
Cc1ccccc1OCC(=O)Nc1ccc(N2CCN(S(C)(=O)=O)CC2)cc1 | 14% | -22% | -5 | -8% | -27% | 11%
CN(Cc1ccccc1)S(=O)(=O)c1ccc(Cl)c(C(=O)NCCCN2CCOCC2)c1 | 3% | -8% | 22 | -9% | ? | 8%
CCC(=O)N1c2ccccc2CC1C(=O)NCCCN1CCN(c2cc(C)ccc2C)CC1 (stereo not drawn) | . | -13% | . | 21µM* | ? | .
Nc1scc2c(C(=O)N/N=C/c3ccc(Cl)cc3)nn(-c3ccccc3)c(=O)c12 | -1% | 6.3µM* | -19 | 8.2µM* | 7.3µM* | -2%
Cc1ccc(-c2nc(Cn3cnc(C#N)n3)co2)cc1 | . | -6% | . | . | . | .
SMILES | HT1080NT lethal | ALOX12 inh | IL1B secr inh | DT40 TDP1 CPT | DT40 TDP1 no CPT | HT1080 IDH1KD tx
O=C(NCc1cccc(Br)c1)c1ncoc1-c1cccs1 | . | 22% | . | . | . | .
COc1ccc(NC(=O)c2[nH]c(C)c(C(C)=O)c2C)cc1Cl | -16% | -4% | -8 | 2.1µM* | ? | -15%
CCOc1ccccc1CN1CCCN(Cc2ccncc2)C(c2ccccc2)CC(=O)NCC1 (stereo not drawn) | . | 63% | . | . | . | .
CCOC(=O)C1=C(C)NC(C)=C(C(=O)OCC)C1c1cccc([N+](=O)[O-])c1 | -2% | ? | -2 | ? | 23µM* | -29%
Cc1ccc(-c2cc(C(F)F)n3ncc(C#N)c3n2)cc1 | . | 28% | . | . | . | .
Cc1cccc(NC(=S)Nc2ccccn2)c1 | -10% | 28µM* | 11 | ? | 8.2µM* | 1%
OC(CSc1ccccc1)CN1CCN(c2ccc(Cl)cc2)CC1 (stereo not drawn) | -9% | -29% | ? | ? | 21µM* | 1%
CC(=O)c1cccc(NC(=O)c2c(F)c(F)c(F)c(F)c2F)c1 | -2% | 4% | -29 | ? | 29µM* | -8%
CCCNC(=O)C1(C)CCN1C(=O)c1ccccc1CCc1ccccc1 (stereo not drawn) | ? | 10% | 1 | ? | ? | 0%
CCCCNC(=O)c1nc(C2CCN(S(=O)(=O)c3ccccc3C(F)(F)F)CC2)oc1-c1cccc(C(F)(F)F)c1 | ? | 0% | 7 | 2% | -1% | 25%
COc1ccc(C(=O)Nc2ccccc2[N+](=O)[O-])cc1S(=O)(=O)N1CCOCC1 | -1% | 2% | -62* | -2% | ? | -8%
O=C(NCc1ccc2c(c1)OCO2)c1ccc2c(c1)N(Cc1c(F)cccc1Cl)C(=O)CS2 | -8% | -9% | 4 | ? | 23µM* | -11%
O=C(Nc1cccc2c1CCCC2)c1ccccc1Cl | 28% | ? | -1 | 7% | -8% | 19%
Cc1cccc(NS(=O)(=O)c2ccc3c(c2)OCCO3)c1 | 5% | ? | 18 | -24% | -20% | -5%

Screening results as filed in PubChem BioAssay.
